Assay [1] concerns the target Rho-associated protein kinase 1 (Homo sapiens) (UniProt Q13464). The note with it: at 1 µM.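 Further: reported values are mean percent inhibition of ROCK1.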
Assay [2] deals with Rho-associated protein kinase 2 (Homo sapiens) (UniProt O75116). The conditions noted are these: at 0.1 µM.
Assay [3] has the same target. The conditions noted are these: at 1 µM.
Assay [4] deals with Ribosomal protein S6 kinase alpha-1 (Homo sapiens) (UniProt Q15418). The note with it: at 0.1 µM.
For assay [5] the target is unchanged. The conditions noted are these: at 1 µM.
The target of assay [6] is Ribosomal protein S6 kinase alpha-3 (Homo sapiens) (UniProt P51812). The note with it: at 0.1 µM.
Chain of Ribosomal protein S6 kinase alpha-3 (Homo sapiens) (P51812 whole entry): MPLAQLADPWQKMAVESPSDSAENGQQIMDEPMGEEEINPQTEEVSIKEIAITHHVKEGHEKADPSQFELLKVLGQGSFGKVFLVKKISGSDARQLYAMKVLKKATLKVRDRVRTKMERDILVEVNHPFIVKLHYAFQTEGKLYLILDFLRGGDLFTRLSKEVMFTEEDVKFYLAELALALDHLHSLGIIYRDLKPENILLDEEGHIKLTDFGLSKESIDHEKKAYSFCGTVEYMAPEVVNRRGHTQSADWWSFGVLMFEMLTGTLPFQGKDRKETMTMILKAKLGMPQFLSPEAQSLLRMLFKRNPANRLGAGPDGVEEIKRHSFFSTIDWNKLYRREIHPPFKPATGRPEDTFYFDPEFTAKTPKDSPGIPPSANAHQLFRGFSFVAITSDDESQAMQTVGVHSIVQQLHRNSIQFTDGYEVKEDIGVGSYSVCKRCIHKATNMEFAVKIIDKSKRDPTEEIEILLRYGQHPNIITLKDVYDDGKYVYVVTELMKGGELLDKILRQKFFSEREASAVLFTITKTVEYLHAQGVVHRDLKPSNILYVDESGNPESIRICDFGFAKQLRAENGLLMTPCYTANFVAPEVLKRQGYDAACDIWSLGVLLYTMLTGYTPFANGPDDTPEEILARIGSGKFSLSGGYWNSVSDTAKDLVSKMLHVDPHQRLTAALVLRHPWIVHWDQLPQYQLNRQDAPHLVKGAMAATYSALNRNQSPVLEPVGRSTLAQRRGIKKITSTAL
For assay [7] the target is unchanged. The conditions noted are these: at 1 µM.
For assay [8], the target named is Ribosomal protein S6 kinase alpha-2 (Homo sapiens) (UniProt Q15349). The note with it: at 0.1 µM.
Chain of Ribosomal protein S6 kinase alpha-2 (Homo sapiens) (Q15349 whole entry): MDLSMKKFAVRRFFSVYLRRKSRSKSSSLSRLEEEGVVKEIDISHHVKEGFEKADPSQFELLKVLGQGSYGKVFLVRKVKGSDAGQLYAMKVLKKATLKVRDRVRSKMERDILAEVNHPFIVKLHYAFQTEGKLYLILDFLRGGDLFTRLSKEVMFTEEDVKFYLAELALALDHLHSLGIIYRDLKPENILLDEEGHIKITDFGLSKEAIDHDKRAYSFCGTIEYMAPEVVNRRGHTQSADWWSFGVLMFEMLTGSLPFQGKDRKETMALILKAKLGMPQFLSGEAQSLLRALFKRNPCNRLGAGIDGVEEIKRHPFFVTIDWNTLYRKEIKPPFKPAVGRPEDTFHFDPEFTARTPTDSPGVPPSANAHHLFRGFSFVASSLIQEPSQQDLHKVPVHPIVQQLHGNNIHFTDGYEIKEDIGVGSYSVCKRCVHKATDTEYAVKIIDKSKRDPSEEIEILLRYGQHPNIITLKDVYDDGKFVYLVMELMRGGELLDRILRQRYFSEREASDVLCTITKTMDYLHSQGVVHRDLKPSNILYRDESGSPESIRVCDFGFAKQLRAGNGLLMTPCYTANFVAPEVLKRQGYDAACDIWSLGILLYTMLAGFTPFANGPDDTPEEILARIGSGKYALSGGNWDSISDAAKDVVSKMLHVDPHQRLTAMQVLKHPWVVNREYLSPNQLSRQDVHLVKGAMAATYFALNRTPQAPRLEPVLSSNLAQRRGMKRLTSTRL
Assay [9] shares this target. The conditions noted are these: at 1 µM.
In assay [10] the target is Ribosomal protein S6 kinase alpha-6 (Homo sapiens) (UniProt Q9UK32). The conditions noted are these: at 0.1 µM.
Assay [11] shares this target. The note with it: at 1 µM.
Assay [12] addresses T1, Serine/threonine-protein kinase Sgk1 (Homo sapiens) (UniProt O00141).
T1 sequence (whole entry): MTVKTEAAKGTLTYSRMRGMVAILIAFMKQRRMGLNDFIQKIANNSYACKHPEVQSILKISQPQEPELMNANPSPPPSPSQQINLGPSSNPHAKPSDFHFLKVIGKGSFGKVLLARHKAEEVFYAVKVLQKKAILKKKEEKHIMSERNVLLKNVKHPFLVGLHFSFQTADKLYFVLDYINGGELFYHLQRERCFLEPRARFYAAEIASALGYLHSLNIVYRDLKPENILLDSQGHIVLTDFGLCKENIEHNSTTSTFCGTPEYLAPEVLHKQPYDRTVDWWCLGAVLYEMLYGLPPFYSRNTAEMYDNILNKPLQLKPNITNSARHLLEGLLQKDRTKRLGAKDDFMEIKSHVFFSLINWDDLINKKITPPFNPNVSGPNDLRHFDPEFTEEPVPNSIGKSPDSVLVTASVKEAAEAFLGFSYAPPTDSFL
The conditions noted are these: at 0.1 µM.

Assay [13] deals with T1, Serine/threonine-protein kinase Sgk1 (Homo sapiens). The conditions noted are these: at 1 µM.
Assay [14] concerns the target T2, Serine/threonine-protein kinase Sgk2 (Homo sapiens) (UniProt Q9HBY8).
T2 sequence (whole entry): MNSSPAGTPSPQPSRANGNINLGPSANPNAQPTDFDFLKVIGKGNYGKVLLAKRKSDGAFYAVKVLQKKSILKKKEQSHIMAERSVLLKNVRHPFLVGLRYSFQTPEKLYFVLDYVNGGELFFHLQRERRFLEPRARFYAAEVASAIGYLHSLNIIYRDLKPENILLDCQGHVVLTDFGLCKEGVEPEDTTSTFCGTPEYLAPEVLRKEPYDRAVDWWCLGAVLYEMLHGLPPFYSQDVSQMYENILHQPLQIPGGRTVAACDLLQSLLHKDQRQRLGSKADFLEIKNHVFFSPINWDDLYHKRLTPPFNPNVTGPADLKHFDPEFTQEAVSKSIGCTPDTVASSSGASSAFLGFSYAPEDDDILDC
The conditions noted are these: at 0.1 µM.

The target of assay [15] is T2, Serine/threonine-protein kinase Sgk2 (Homo sapiens). The note with it: at 1 µM.
Assay [16] has as its target T3, Serine/threonine-protein kinase Sgk3 (Homo sapiens) (UniProt Q96BR1).
T3 sequence (whole entry): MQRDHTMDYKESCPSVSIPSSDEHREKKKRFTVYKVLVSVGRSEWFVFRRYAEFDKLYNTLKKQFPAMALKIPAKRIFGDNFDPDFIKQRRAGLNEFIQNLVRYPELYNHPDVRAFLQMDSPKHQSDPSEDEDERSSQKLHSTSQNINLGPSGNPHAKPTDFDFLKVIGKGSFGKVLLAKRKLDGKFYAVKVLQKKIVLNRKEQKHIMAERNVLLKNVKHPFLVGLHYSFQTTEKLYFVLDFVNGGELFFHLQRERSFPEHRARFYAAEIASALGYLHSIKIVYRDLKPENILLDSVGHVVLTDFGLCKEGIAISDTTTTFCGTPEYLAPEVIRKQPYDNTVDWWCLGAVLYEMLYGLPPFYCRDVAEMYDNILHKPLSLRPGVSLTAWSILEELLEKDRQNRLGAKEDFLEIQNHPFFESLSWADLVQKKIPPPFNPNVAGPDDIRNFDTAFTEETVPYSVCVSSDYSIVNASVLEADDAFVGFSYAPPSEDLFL
The conditions noted are these: at 0.1 µM.

Assay [17] has as its target T3, Serine/threonine-protein kinase Sgk3 (Homo sapiens). The conditions noted are these: at 1 µM.
Assay [18] deals with 5'-AMP-activated protein kinase catalytic subunit alpha-1 (Homo sapiens) (UniProt Q13131). The conditions noted are these: at 0.1 µM.
Assay [19] shares this target. The conditions noted are these: at 1 µM.
Assay [20] has as its target 5'-AMP-activated protein kinase catalytic subunit alpha-2 (Homo sapiens) (UniProt P54646). The conditions noted are these: at 0.1 µM.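 Further: mean inhibition measured on the AMPK complex of alpha2, beta1 and gamma1 subunits.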

SMILES strings stand for the structures.

Chain of Rho-associated protein kinase 1 (Homo sapiens) (Q13464 2-1354 limits assumed): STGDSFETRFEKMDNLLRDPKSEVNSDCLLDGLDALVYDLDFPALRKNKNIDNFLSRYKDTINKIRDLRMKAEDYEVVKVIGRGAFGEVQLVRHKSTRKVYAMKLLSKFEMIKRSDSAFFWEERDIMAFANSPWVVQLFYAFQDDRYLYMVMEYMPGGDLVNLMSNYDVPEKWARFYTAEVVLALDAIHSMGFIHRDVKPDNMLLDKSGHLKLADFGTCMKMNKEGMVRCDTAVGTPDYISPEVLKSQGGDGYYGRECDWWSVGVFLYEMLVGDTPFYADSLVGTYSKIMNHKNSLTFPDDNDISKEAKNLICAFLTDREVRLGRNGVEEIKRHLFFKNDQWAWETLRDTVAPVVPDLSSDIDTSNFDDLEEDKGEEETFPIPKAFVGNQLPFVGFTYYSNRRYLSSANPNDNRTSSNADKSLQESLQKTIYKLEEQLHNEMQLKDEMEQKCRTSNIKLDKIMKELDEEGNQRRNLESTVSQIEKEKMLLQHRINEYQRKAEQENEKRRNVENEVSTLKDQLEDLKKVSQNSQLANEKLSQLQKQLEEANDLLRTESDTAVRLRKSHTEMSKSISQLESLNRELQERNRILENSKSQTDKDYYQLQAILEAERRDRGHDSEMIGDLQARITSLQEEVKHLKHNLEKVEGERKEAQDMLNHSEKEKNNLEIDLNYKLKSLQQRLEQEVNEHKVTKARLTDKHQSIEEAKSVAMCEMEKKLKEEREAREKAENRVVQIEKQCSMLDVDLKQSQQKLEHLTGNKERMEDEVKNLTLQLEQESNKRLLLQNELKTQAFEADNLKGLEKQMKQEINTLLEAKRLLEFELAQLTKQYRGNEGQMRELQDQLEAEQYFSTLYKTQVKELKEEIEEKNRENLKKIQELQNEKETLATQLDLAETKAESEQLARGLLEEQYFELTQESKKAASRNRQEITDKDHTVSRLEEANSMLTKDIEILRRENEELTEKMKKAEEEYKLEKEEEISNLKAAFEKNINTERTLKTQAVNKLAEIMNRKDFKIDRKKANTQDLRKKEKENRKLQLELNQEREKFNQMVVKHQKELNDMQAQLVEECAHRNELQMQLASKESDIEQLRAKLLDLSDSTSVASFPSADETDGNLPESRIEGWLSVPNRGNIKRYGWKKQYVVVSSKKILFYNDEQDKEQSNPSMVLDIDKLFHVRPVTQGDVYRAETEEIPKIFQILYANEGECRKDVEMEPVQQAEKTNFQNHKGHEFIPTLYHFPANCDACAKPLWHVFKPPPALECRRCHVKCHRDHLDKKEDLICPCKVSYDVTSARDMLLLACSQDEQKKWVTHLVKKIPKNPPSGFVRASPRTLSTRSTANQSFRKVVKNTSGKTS
Chain of Rho-associated protein kinase 2 (Homo sapiens) (O75116 whole entry, looked up): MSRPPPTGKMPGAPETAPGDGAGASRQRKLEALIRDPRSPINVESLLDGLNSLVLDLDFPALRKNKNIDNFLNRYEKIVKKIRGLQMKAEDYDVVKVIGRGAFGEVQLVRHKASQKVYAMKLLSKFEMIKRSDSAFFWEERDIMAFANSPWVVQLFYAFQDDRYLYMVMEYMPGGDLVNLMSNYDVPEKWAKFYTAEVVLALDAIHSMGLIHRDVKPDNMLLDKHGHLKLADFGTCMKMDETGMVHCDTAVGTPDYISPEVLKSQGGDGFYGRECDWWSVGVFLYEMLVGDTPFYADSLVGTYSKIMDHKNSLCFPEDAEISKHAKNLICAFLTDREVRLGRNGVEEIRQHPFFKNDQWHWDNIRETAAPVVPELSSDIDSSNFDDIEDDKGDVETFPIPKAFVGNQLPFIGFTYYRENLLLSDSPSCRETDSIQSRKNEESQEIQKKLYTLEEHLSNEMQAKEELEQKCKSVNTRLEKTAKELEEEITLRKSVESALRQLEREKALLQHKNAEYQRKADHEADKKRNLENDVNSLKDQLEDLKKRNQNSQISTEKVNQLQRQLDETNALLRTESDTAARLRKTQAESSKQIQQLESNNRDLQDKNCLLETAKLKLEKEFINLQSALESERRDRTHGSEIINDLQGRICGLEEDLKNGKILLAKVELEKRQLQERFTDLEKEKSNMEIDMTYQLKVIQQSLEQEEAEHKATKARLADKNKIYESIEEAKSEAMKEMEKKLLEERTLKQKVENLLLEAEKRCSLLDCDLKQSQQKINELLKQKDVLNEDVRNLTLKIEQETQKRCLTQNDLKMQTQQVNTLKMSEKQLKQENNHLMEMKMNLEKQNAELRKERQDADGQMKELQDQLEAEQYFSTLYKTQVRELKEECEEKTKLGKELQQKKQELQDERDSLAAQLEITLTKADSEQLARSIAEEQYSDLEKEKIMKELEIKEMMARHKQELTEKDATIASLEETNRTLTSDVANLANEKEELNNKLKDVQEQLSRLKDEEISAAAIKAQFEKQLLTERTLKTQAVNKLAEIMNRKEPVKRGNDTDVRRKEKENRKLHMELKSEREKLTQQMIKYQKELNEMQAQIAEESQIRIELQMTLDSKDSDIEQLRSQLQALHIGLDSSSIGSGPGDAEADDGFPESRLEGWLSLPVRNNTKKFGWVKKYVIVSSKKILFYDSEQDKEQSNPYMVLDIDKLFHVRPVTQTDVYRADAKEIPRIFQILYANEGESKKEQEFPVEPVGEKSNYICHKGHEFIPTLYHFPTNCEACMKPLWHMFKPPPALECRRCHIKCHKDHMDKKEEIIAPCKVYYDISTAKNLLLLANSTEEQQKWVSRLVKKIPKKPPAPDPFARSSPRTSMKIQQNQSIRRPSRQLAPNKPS
Chain of 5'-AMP-activated protein kinase catalytic subunit alpha-2 (Homo sapiens) (P54646 whole entry, looked up): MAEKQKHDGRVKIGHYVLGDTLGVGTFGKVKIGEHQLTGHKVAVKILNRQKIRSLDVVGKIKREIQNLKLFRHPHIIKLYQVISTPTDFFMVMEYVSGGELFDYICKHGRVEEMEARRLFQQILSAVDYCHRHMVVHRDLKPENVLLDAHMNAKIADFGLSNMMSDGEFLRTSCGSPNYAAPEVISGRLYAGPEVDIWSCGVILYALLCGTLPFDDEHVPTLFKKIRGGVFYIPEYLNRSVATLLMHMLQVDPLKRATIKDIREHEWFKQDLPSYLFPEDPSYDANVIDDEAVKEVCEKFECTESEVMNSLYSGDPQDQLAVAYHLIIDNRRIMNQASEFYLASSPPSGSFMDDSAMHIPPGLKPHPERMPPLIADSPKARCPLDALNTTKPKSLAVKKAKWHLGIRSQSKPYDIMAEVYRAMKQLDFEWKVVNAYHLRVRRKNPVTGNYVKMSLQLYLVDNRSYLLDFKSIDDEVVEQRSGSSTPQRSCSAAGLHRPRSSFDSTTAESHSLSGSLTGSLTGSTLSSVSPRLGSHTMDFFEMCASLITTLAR

`COc1ccc2ncnc(Nc3ccc(OCc4ccccc4)cc3)c2c1`: the inhibition (in general, the drop in the measured response relative to a control, in per cent) in assay [1] was -0.47%; in [2] it was 1.37%; in [3], 1.27%; in assay [4] it was 0.33%; in assay [5] it was 0.98%; in assay [6] it was 1.83%. In addition, the inhibition in assay [7] turned out to be 1.15%; in [8], 0.9%; in assay [9], 0.99%; in [10], 1.03%; in [11], 0.55%; in [12] it was 0.21%. Moreover, the inhibition in [13] is 4.55%; in [14], -1.08%; in [15] it was -0.13%; in assay [16], 2.62%; in [17] it was 2.59%; in assay [18], 2.15%. Further, the inhibition in assay [19] came to 1.44%; in assay [20], 0.53%.

For `NS(=O)(=O)c1ccc(N/N=C2\C(=O)Nc3ccc(Cl)cc32)cc1`, the inhibition in [1] worked out at 2.29%; in [2], 3.76%; in assay [3] it was 10.6%; in [4] it was 1.95%; in [5] it was 4.81%; in [6], 1.84%. The inhibition worked out at 3.95% in [7]; 1.83% in assay [8]; 2.94% in [9]; 0.98% in assay [10]; 3.15% in assay [11]; 3.68% in assay [12]. Also, the inhibition in assay [13] came out at 7.28%; in assay [14], 2.41%; in assay [15], 5.65%; in assay [16], 4.29%; in assay [17], 3.61%; in assay [18], 6.79%. In addition, the inhibition amounted to 16.1% in [19] and 1.86% in assay [20].

`OCc1ccc(-c2nc(-c3ccccn3)c(-c3ccc4c(c3)OCO4)[nH]2)cc1`: the inhibition in assay [1] came out at 2.25%; in assay [2], 3.74%; in [3] it was 1.44%; in [4], 1.38%; in [5] it was 0.67%; in assay [6] it was 0.79%. The inhibition amounted to 0.24% in assay [7]; 2.72% in assay [8]; 3.66% in assay [9]; 1.53% in [10]; 2.9% in assay [11]; 3.65% in assay [12]. Also, the inhibition in [13] is 0.91%; in assay [14], 1.37%; in assay [15], 1.29%; in [16], 3.28%; in assay [17], 2.86%; in assay [18], 3.68%. In addition, the inhibition in [19] turned out to be 2.81%; in assay [20], 2.09%.

Consider `Cc1cc(O)cc(C)c1/C=C/c1cncc(C(=O)N(C)C)c1`, for which the inhibition in assay [1] was 1.38%; in assay [2] it was 1.81%; in assay [3], 3.8%; in assay [4], 1.88%; in assay [5], 3.54%; in [6], 1.25%. The inhibition in assay [7] stood at 2.65%; in assay [8], 0.28%; in assay [9] it was 2.22%; in [10], 1.12%; in assay [11] it was 1.77%; in assay [12], 1.71%. Besides, the inhibition in assay [13] was 2.5%; in [14], -0.51%; in assay [15], 2.83%; in assay [16] it was 4.43%; in assay [17], 0%; in assay [18] it was 2.63%. The inhibition in assay [19] amounted to 1.76%; in assay [20] it was 1.57%.

For the compound `NS(=O)(=O)c1ccc(-c2cc3ccncc3cc2OCc2ccccc2)cc1`, the inhibition was 4.04% in assay [1]; 2.48% in assay [2]; 6.37% in assay [3]; 1.11% in assay [4]; 3.06% in assay [5]; -0.24% in [6]. Further, the inhibition was 0.92% in assay [7]; 0.22% in [8]; 2.19% in assay [9]; -0.43% in [10]; 0.34% in assay [11]; 2.5% in assay [12]. In addition, the inhibition in assay [13] is 2.69%; in assay [14], 1.44%; in assay [15], -1.22%; in assay [16], 0.75%; in assay [17], 2.72%; in [18], 2.82%. Moreover, the inhibition was determined as 3.15% in [19] and 0.66% in assay [20].

For the compound `c1ccc(Cc2nc3ccc(Nc4ncnc5ccccc45)cc3[nH]2)cc1`, the inhibition in assay [1] is 1.95%; in assay [2] it was 2.34%; in assay [3], 4.82%; in assay [4] it was 2.52%; in assay [5] it was 4.1%; in assay [6] it was 0.88%. The inhibition is 2.69% in [7]; 1.07% in assay [8]; 3.24% in assay [9]; 0.96% in assay [10]; 0.98% in assay [11]; 1.05% in assay [12]. The inhibition is 6.43% in assay [13]; 1.59% in assay [14]; 5.44% in assay [15]; 2.24% in assay [16]; 3.66% in assay [17]; 3.03% in assay [18]. The inhibition in [19] was 4.08%; in assay [20], -0.36%.

Consider `C[C@@H](Oc1cc(-n2cnc3ccc(OC[C@@H](O)CO)cc32)sc1C(N)=O)c1ccccc1Cl`, for which the inhibition was 1.42% in assay [1]; -0.36% in assay [2]; 0.84% in assay [3]; 0.36% in assay [4]; 3.32% in assay [5]; 1.35% in [6]. The inhibition in assay [7] was 5.89%; in [8], -0.54%; in [9], 3.27%; in [10], -0.4%; in [11], 12.7%; in assay [12] it was 1.2%. The inhibition was 0.68% in assay [13]; 1.68% in assay [14]; 2.9% in assay [15]; -1.63% in assay [16]; 0.55% in assay [17]; 0.18% in assay [18]. The inhibition in assay [19] came to 5.73%; in [20], 0.26%.

The values above are taken from ChEMBL document CHEMBL1961873, “Compounds: GSK PKIS; Assays: Nanosyn kinase panel” (2012).
